Drawing on PubChem BioAssay, this text covers z-score and composite z-score for 5 compounds.

Activity calls are given as the source filed them.

Experiment [1] is described as follows: optical density shifts of acrAB sulA E. coli – strain DRC41, OD650, 48 h, E. coli filamentation inducer project, primary screen (AID 1152).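 Note: E. coli MC1000 strain DRC41 lacking acrAB efflux pump and sulA.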 The settings on record: higher = more signal, called active from +8 up or from −8 down.
A short description of experiment [2]: probe aLefty1 binding on compound microarray – biochemical, small-molecule microarray, 635/667 nm fluorescence, primary screen (AID 1153).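 Note: score merges spot fluorescence with signal-to-noise ratio from the scanned slide images.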 The settings on record: higher = more signal.
Experiment [3] in a line: plasmodial surface anion channel blockers, osmotic lysis – cell-based, P. falciparum Indochina, OD700, 1 h, primary screen (AID 1154). The settings on record: P. falciparum Indochina infected RBC osmotic lysis, higher = more signal, called active from +8 up or from −8 down.
A short description of experiment [4]: plasmodial surface anion channel blockers, osmotic lysis – cell-based, P. falciparum Indochina, OD700, 2 h, primary screen (AID 1155).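 Note: lysis reports solute entry through the parasite surface anion channel PSAC.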 The settings on record: P. falciparum Indochina infected erythrocytes, higher = more signal, called active from +8 up or from −8 down.
Experiment [5] in a line: changes in parasitized red cell lysis, either direction – P. falciparum Indochina, OD700, 3 h, PSAC antagonist project, primary screen (AID 1156). The settings on record: P. falciparum-infected erythrocytes, osmotic lysis, higher = more signal, called active from +8 up or from −8 down.
Experiment [6] in a line: plasmodial surface anion channel blockers, osmotic lysis – cell-based, P. falciparum Indochina, OD700, 18 h, primary screen (AID 1157). Particulars: P. falciparum Indochina infected erythrocytes, osmotic lysis OD700, 18 h; higher = more signal, called active from +8 up or from −8 down.
The nature of experiment [7]: S6 kinase pathway phospho-S6 level changes – cell-based, A549, cytoblot, luminescence, serum-stimulated, primary screen (AID 1158).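 Note: serum-stimulated A549 lung adenocarcinoma cells; signal is phosphorylated S6 detected by cytoblot immunostaining with HRP secondary.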 The settings on record: 5 h, higher = more signal.
In experiment [8] the target is NADPH oxidase 2 (Homo sapiens) (UniProt P04839). Description: compounds shifting NOX2 Amplex Red fluorescence – cell-based, HEK293-NOX2, PMA-stimulated, NOX inhibitor project, primary screen (AID 1159). Note: test concentration not given here. The settings on record: 45 min, higher = more signal, called active from +8 up or from −8 down.
For experiment [9], the target named is NADPH oxidase 4 (Homo sapiens) (UniProt Q9NPH5). The experiment in a line: compounds shifting NOX4 Amplex Red fluorescence – cell-based, HEK293-NOX4, tetracycline-induced, NOX inhibitor project, primary screen (AID 1160). The settings on record: HEK293-NOX4, Amplex Red H2O2 fluorescence, 45 min; higher = more signal, called active from +8 up or from −8 down.
Experiment [10] addresses NADPH oxidase 5 (Homo sapiens) (UniProt Q96PH1). Description: compounds shifting NOX5 Amplex Red fluorescence – cell-based, HEK293-NOX5, NOX inhibitor project, primary screen (AID 1161). Particulars: HEK293-NOX5, ionomycin, 45 min, higher = more signal.
Experiment [11] is described as follows: compound effects on lung adenocarcinoma cell viability – A549, calcein-AM fluorescence, 48 h, basal, profiling panel (AID 1162). Note: test concentration not given here. The settings on record: higher = more signal.
The nature of experiment [12]: compound effects on differentiated 3T3-L1 adipocyte viability – cell-based, 3T3-L1 adipocytes, calcein-AM fluorescence, 48 h, basal, profiling panel (AID 1163). Note: test concentration not given here. The settings on record: 3T3-L1 adipocytes viability, higher = more signal.
A short description of experiment [13]: compound effects on hepatocellular carcinoma cell viability – HepG2, calcein-AM fluorescence, 48 h, basal, profiling panel (AID 1164). Note: test concentration not given here. Particulars: higher = more signal.
A short description of experiment [14]: compound effects on multiple myeloma cell viability – MM1S, calcein-AM fluorescence, 48 h, basal, profiling panel (AID 1165).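 Note: viability of MM1S multiple myeloma cells under basal unstimulated conditions; test concentration not given here.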 Particulars: higher = more signal.
Experiment [15] in a line: calcein-AM signal in unstimulated myeloma cells – cell-based, calcein-AM fluorescence, 48 h, PK04 Diversity Set, profiling panel (AID 1166).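 Note: cells grown under basal conditions without added stimulus; test concentration not given here.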 Particulars: RPMI8226 myeloma viability, higher = more signal.
Experiment [16] can be described thus: JC-1 mitochondrial signal, unstimulated HepG2 cells – cell-based, JC-1 fluorescence, 24 h, 100 nL compound, profiling panel (AID 1167). Note: test concentration not given here. The settings on record: HepG2 mitochondrial potential, higher = more signal.
Experiment [17] in a line: JC-1 mitochondrial signal, unstimulated adipocytes – cell-based, JC-1 fluorescence, 3T3-L1 adipocytes, 24 h, 100 nL compound, profiling panel (AID 1168). Note: test concentration not given here. The settings on record: JC-1 mitochondrial fluorescence, higher = more signal, called active from +8 up or from −8 down.
A short description of experiment [18]: JC-1 mitochondrial signal, unstimulated myeloma cells – cell-based, JC-1 fluorescence, RPMI8226, 24 h, 100 nL compound, profiling panel (AID 1169). Note: test concentration not given here. Particulars: JC-1 mitochondrial potential fluorescence, higher = more signal.
Experiment [19] is described as follows: JC-1 mitochondrial signal, unstimulated MM1S myeloma – cell-based, JC-1 fluorescence, 24 h, 100 nL compound, profiling panel (AID 1170). Note: test concentration not given here. Particulars: MM1S mitochondrial potential, higher = more signal.
A short description of experiment [20]: resazurin metabolic signal in A549 cells – cell-based, resazurin fluorescence, 24 h, PK04 Diversity Set, profiling panel (AID 1171). Note: test concentration not given here. Particulars: A549 viability, higher = more signal, called active from +8 up or from −8 down. (The colour change of resazurin is a common sign of viable cells or microbes.)

NADPH oxidase 5 (Homo sapiens), sequence (Q96PH1 whole entry, looked up): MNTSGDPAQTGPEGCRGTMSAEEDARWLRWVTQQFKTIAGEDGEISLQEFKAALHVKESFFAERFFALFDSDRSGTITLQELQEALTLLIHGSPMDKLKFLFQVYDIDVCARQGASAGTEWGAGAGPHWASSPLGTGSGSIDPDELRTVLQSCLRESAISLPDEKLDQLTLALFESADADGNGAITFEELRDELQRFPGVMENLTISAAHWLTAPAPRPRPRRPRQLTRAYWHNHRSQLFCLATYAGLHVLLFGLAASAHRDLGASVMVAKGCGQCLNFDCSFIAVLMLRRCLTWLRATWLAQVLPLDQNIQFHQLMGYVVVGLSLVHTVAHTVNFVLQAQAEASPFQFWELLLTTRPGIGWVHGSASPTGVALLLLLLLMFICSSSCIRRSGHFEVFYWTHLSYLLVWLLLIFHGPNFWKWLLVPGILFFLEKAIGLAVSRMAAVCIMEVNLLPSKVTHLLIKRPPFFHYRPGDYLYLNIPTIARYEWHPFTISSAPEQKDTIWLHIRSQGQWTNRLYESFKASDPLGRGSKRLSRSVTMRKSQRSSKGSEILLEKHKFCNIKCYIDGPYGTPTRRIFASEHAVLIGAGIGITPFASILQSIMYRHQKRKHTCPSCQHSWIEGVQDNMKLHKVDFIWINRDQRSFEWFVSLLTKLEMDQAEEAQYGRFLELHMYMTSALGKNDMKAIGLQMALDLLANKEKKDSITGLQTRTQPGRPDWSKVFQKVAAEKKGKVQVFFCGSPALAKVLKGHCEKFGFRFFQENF
NADPH oxidase 4 (Homo sapiens), sequence (Q9NPH5 whole entry, looked up): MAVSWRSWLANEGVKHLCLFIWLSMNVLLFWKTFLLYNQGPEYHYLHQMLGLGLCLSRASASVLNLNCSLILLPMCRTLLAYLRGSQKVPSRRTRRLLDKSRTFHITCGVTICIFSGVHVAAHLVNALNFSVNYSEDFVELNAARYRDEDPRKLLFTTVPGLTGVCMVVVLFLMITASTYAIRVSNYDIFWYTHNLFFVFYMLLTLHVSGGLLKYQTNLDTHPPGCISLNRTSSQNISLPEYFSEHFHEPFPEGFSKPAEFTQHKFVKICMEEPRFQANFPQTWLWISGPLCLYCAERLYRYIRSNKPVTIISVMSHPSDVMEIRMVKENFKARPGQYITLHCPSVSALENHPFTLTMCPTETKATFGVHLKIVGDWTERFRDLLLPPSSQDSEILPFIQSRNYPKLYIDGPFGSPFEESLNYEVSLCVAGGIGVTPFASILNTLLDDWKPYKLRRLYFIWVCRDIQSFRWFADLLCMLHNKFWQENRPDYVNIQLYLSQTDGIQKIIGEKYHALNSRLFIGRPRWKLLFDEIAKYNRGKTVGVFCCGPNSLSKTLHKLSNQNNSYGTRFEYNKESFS
NADPH oxidase 2 (Homo sapiens), sequence (P04839 whole entry, looked up): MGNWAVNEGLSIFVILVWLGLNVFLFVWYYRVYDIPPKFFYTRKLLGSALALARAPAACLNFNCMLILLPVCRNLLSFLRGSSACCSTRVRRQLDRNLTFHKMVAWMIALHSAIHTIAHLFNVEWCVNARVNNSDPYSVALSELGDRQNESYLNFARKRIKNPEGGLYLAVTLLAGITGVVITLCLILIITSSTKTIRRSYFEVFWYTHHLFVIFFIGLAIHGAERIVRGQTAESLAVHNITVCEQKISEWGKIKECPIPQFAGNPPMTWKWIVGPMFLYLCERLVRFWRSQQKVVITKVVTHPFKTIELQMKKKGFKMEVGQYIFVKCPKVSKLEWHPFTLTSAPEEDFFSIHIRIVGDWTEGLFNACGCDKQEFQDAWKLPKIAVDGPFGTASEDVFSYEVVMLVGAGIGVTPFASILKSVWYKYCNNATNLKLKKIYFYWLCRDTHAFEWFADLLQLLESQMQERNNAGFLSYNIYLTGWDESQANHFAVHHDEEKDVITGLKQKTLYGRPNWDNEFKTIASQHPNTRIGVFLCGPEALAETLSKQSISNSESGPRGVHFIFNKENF

Regarding `COc1ccc(C(O)C2C=CC3C(=O)N(C)C(=O)C3N2N2CCCCC2)cc1` (stereo not given), the z-score was -0.625 (inactive) in [1]; 1.41 (inactive) in [3]; 1.36 (inactive) in experiment [4]; -0.138 (inactive) in experiment [5]; 1.25 (inactive) in experiment [6]; -0.734 in [7]. Besides, the z-score in experiment [8] is -0.378 (inactive); in experiment [9] it was -0.744 (inactive); in experiment [10] it was -0.369; in experiment [11], -0.972; in experiment [12], 0.0526; in experiment [13], 0.133. Besides, the z-score in [14] is -0.207; in experiment [15], -0.0882; in experiment [16], -0.49; in [17], 0.0216 (inactive); in experiment [18] it was -0.176; in [19], 0.188. Besides, in experiment [20], the z-score was 0.014 (inactive). In experiment [2], this compound had a composite z-score of 0.381.
Consider `O=C(CCCCCCC(=O)Nc1ccccc1)N/N=C/c1ccccc1`, for which the z-score in [1] is -0.362 (inactive); in [3] it was 24 (active); in [4], 10.9 (active); in experiment [5] it was 0.0998 (inactive); in experiment [6], 0.992 (inactive); in experiment [7], -0.0886. The z-score was -0.3 (inactive) in experiment [8]; -0.0411 (inactive) in [9]; -0.185 in [10]; 1.08 in experiment [11]; 0.194 in [12]; -0.371 in experiment [13]. In addition, the z-score in experiment [14] is -0.669; in [15] it was -0.419; in experiment [16], -0.807; in experiment [17] it was -0.498 (inactive); in experiment [18], -0.045; in experiment [19], -0.593. For the same compound, in [20], the z-score was 0.589 (inactive). The composite z-score in [2] is -0.24.
`NC(N)=NCc1cn(CCc2c[nH]c3ccccc23)nn1`: the z-score in experiment [1] was -0.75 (inactive); in experiment [3], 0.488 (inactive); in experiment [4], 0.078 (inactive); in [5] it was 0.0119 (inactive); in [6], 0.114 (inactive); in experiment [7], -0.583. For the same compound, the z-score is -0.00385 (inactive) in experiment [8]; 0.0455 (inactive) in experiment [9]; -3.95 in [10]; -0.609 in [11]; -0.596 in [12]; -0.173 in [13]. For the same compound, the z-score in experiment [14] is -0.613; in experiment [15] it was -0.286; in experiment [16], -1.09; in experiment [17], -1.04 (inactive); in [18], -0.588; in experiment [19] it was -0.77. For the same compound, in experiment [20], the z-score was -0.975 (inactive). For the same compound, the composite z-score in experiment [2] is -0.151.
`CC[C@H]1C2=C3C(CC[C@H]4C(OCc5ccc(F)cc5C(F)(F)F)OC[C@](C)([C@@H]34)N(C(=O)OC(C)(C)C)C2)C2COC(=O)OCC21` (stereo not given in full): the z-score in experiment [1] is -2.17 (inactive); in [3] it was 1.28 (inactive); in [4], 0.584 (inactive); in [5], 1.63 (inactive); in experiment [6], 0.91 (inactive); in experiment [7], -0.445. Besides, the z-score in experiment [8] was -0.582 (inactive); in experiment [9], -1.74 (inactive); in experiment [10] it was -1.5; in experiment [11] it was -0.195; in experiment [12], -0.412; in experiment [13], 0.478. Further, the z-score was -2.9 in [14]; -4.68 in experiment [15]; -0.492 in [16]; -1.41 (inactive) in experiment [17]; -0.0899 in [18]; -1.45 in experiment [19]. Moreover, the z-score in [20] is -0.186 (inactive). The compound also returned a composite z-score in [2] of 0.513.
For the compound `COc1ccccc1CN1C(=O)c2ccccc2[C@@H](C(=O)NC(C)C)[C@@H]1c1ccc(CO)cc1`, the z-score is 0.671 (inactive) in experiment [1]; 1.18 (inactive) in experiment [3]; 0.525 (inactive) in experiment [4]; 0.797 (inactive) in experiment [5]; 0.376 (inactive) in experiment [6]; 0.0984 in experiment [7]. Moreover, the z-score in experiment [8] was 0.372 (inactive); in experiment [9], 1.44 (inactive); in [10], 0.976; in experiment [11], 1.66; in [12] it was 0.611; in experiment [13], 1.95. Further, the z-score in experiment [14] was 0.472; in [15], 0.717; in experiment [16], 1.63; in experiment [17] it was -0.41 (inactive); in experiment [18], 0.652; in experiment [19] it was -0.365. The z-score in [20] was 2.35 (inactive). In experiment [2], this compound displayed a composite z-score of 0.211.
